Casp1 inh – caspase-1 (human) inhibition, allosteric or competitive. Caspase-1 enzyme, Ac-WEHD-AFC fluorogenic rate. Potency, µM (series often up to 57.5 µM), inactives show at the top dose activity change, negative = inhibition, usual class: inhibitors. hit rate 0.03% among 75,000;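 note: plate controls were vehicle for no effect and no substrate for full effect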
ALOX15 inhib – inhibitors of human 15-lipoxygenase (ALOX15); Potency, µM (series often up to 57.1 µM), for inactives: top-dose activity change, negative = inhibition, most hits filed as inhibitors; purified 15hLO-1, xylenol orange hydroperoxide absorbance; P16050; hit rate 1.4% among 74,000; note: % is set by controls: 0 for no effect and ±100 for the full control effect; nearly all actives have a fitted effect of over 55% in size
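Hydroperoxide formed from arachidonic acid (50 uM) by purified human 15hLO-1 (40 nM) oxidizes ferrous iron, and the ferric-xylenol orange complex is read at 573 versus 405 nm. Compounds were preincubated 15 min; reaction ran 6 min at room temperature.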
Caspase-7 inhib – blocks human caspase-7 allosterically or competitively. hit rate 0.02% among 75,000. recombinant caspase-7, Ac-DEVD-AFC fluorescence rate. Potency, µM (titrated, usually from 57.5 µM), for the others: top-dose activity change, negative = inhibition, hits mostly inhibitors; active = well fitted inhibition curve with a large enough effect in the main read-out, with a control signal flat, not every such curve was filed as active; inconclusive = small, poorly fitted or top-dose-only effect, or a change in a side signal; note: % of control where 0% means no effect
Target sequence (P55210 24-198 limits assumed): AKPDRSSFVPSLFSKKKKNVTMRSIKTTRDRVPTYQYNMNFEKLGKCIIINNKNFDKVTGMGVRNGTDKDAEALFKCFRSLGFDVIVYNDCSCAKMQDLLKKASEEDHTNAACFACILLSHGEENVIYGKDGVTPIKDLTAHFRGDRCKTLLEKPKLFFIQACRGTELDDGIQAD
Target sequence (P55210 207-303 limits assumed): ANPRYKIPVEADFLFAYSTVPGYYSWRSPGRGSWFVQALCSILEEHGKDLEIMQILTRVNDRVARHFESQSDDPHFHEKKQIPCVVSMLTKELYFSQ
TSHR ag – agonists of human thyroid stimulating hormone receptor; hit rate 0.48% among 73,000; Potency, µM (highest dose often 57.1 µM), without a hit: top-dose activation, actives largely listed as activators; HEK293-CNG-TSHR cells (CNG channel as cAMP sensor), membrane potential dye, cAMP; active = well fitted activation curve with a large enough effect in the main read-out, with a control signal flat, not every such curve was filed as active; inconclusive = small, poorly fitted or top-dose-only effect, or a change in a side signal; inactive = no such curve, though single readings can be large or run the other way; % of control where 0% means no effect;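 note: the control signal comes from parental cells without the receptor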
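cAMP rise detected as CNG-channel membrane depolarization by fluorescent dye (emission 590 nm), 30 min after compound, following 60 min dye loading containing 100 uM RO 20-1724 at room temperature. Cells: TSHR/CNG HEK 293, with parental CNG HEK 293 as control.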
ERK AVP inh – blocks ERK signaling stimulated by vasopressin; hit rate 0.99% among 72,000; HEK293-V1b, vasopressin-stimulated pERK AlphaScreen; Potency, µM (series often up to 57.5 µM), for the others: at the highest dose activity, negative = inhibition, most hits filed as inhibitors; note: % is set by controls: 0 for no effect and ±100 for the full control effect; nearly all actives have a fitted effect of over 55% in size
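Overnight-seeded V1b-HEK293 cells in 1% FBS got compound, then vasopressin (25 nM final, 5 min, 37C), then lysis buffer. AlphaScreen detection of phospho-ERK; activity normalized to basal and full-stimulation controls.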
HEK293 cAMP ctrl – counter-screen for TSHR agonists: cAMP increase in parental HEK293; parental HEK293 CNG cAMP sensor, membrane potential fluorescence; Potency, µM (top dose mostly 57.1 µM), inactives show at the highest dose activation, actives largely listed as activators; hit rate 2.5% among 73,000; note: % of control where 0% means no effect; nearly all actives have a fitted effect of over 55% in size
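Parental HEK 293 cells stably expressing a cAMP-gated CNG channel were loaded with membrane potential dye containing 100 uM RO 20-1724 for 60 min. Compound added for 30 min; depolarization read as fluorescence intensity at 590 nm.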
Numbers without * were called inactive; ? = inconclusive; · = not tested or not shown; [ ] = dose if it differs, or a comment. Compounds with a hit are over-represented: about 4.8% of the library has one in this group of screens. Unless noted, calls come from the whole dose curve; as a rule, active = well fitted curve in the direction sought with a large enough effect; inconclusive = small, poorly fitted or top-dose-only effect, or another doubt; inactive = no such curve, though single readings can be large; an effect the other way counts as inactive or inconclusive. Potency is the fitted concentration of half-maximal effect.

SMILES	Casp1 inh	ALOX15 inhib	Caspase-7 inhib	TSHR ag	ERK AVP inh	HEK293 cAMP ctrl
CCCCc1cc(=O)oc2cc(C)c(CN3CCCC3)c(O)c12	-9%	13µM*	-18%	-9%	-9%	0%
Cc1ccc(S(=O)(=O)Nn2c(C)ccc2C)cc1	-5%	20µM*	-6%	37%	-15%	1%
O=C(O)c1ccccc1NS(=O)(=O)c1ccc(Cl)c(Cl)c1	-5%	0%	-6%	-2%	·	-5%
CC1(C)S[C@H]2C(NC(=O)[C@@H](N)c3ccc(O)cc3)C(=O)N2[C@@H]1C(=O)O (stereo not given in full)	-2%	2%	-6%	·	7%	·
CCOc1ccc(NC(=O)CSc2nc3c(c(=O)n2C)SC(C)C3)cc1 (stereo not given)	3%	-3%	2%	19%	·	21%
CCC1CCCCN1C(=O)Cn1c(C(=O)OC)cc2sc(Cl)cc21 (stereo not given)	-1%	5%	-1%	?	-3%	16µM*
CCn1c(C(=O)N2CCCC(C(=O)NCCCc3ccccc3)C2)cc2sccc21 (stereo not given)	-4%	-30%	-7%	?	16µM*	?
COc1ccc(-c2cc(-c3cc(F)ccc3O)[nH]n2)cc1OC	-4%	?	-7%	8%[11.4 µM]	32µM*	-7%
COc1ccc(-c2nc3cnc(N(C)C)nc3n(C3CC3)c2=O)cc1	·	-18%	?	2%	38%	10%
O=C(O)P(=O)(O)O	1%	-4%	-1%	·	6%	·
Cc1cccc(NC(=O)c2sc3nc(-c4ccccc4)cn3c2C)n1	·	-15%	?	?	-2%	25µM*
CCNc1oc(-c2cccc3ccccc23)nc1C#N	·	·	?	·	6%	-26%
c1ccc(-c2cnc(CSc3ncnc4sccc34)o2)cc1	5%	16µM*	2%	?	32µM*	16µM*
CCCCNC(=O)Nc1ccc(Br)cn1	1%	-11%	-4%	2%	-15%	-3%
Brc1ccc(C2Nc3cccc4cccc(c34)N2)o1	-8%	10µM*	-14%	-17%	?	-4%
NC(=O)N[C@H]1NC(=O)NC1=O	-10%[25.7 µM]	13%[25.6 µM]	2%[25.7 µM]	?	-3%[25.7 µM]	13µM*
CCC(C)(C)C	-2%	1%	-1%	?	26%	0%
Cc1ccccc1Cc1c(C)nc2c(C(=O)N3CCN(Cc4ccc5c(c4)OCO5)CC3)cnn2c1C	0%	1%	1%	?	-14%	20µM*
CN1CCN(c2ncc3nc(-c4ccc(F)cc4)c(=O)n(C4CC4)c3n2)CC1	·	-10%	?	3%	4%	-4%
CCOc1ccc(C(=O)Nc2cc(C)on2)cc1OCC	-1%	1%	0%	-15%	?	2%
CNc1cc(-c2ccccc2CN(C)C)ncn1	1%	15%	0%	0%	0%	-6%
CCOc1ccc(OCC)c(NC(=O)CSc2nc3cccnc3n2C)c1	-10%	-7%	-6%	?	-26%	32µM*
CC(C)CC(c1nnnn1Cc1ccco1)N1CCN(C2CCCC2)CC1 (stereo not given)	-1%	-7%	1%	?	-2%	3.2µM*
c1ccc(-c2cccc(N3CCC4(CCNCC4)CC3)c2)cc1	-5%	-20%	-4%	?	-19%	-32%
O=C(O)CCCn1nc(-c2ccccc2)c2ccccc21	-2%	1%	0%	?	·	0.16µM*
CCOC(=O)C1=C(C)NC(=O)NC1/C(C)=C/c1ccccc1 (stereo not given)	-1%	-12%	-1%	6%	32µM*	9%
Cc1c(C(=O)NCc2ccc3c(c2)OCO3)oc2ccccc12	-3%	-14%	-4%	?	30%	25µM*

Source: PubChem BioAssay (National Center for Advancing Translational Sciences (NCATS))
